Shown are actives, neighbours in structure and some others; about 13% of the full set was active somewhere.
Pf growth 48h = Primary qHTS for delayed death inhibitors of the malarial parasite plastid, 48 hour incubation; P. falciparum luciferase growth in erythrocytes, 48 h; Potency, µM (top dose mostly 28.7 µM), for the others: top-dose activity change, negative = inhibition, hits mostly inhibitors; hit rate 5.9% among 310,000; also: potency is read from the fitted curve at half-maximal effect
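Erythrocytes infected with P. falciparum carrying an integrated firefly luciferase reporter (2% hematocrit, 0.1% parasitemia final) were exposed to compounds in RPMI 1640 with 0.5% Albumax at 37 C, 5% CO2. Growth inhibition was scored as reduced luminescence.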
HCMV inh = qHTS Assay for inhibitors of the human cytomegalovirus (HCMV). HFF cells, HCMV-luciferase reporter, 72 h; stronger effect = lower value. activity change, negative = inhibition, % at 57.5 µM. hit rate 4.5% among 410,000; in the data active = activity change below about -60%; inconclusive = no clear call, values can overlap the other calls; inactive = above about -39%
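After 16 h attachment at 37C, HFF cells received test compound and HCMV-luciferase (1 PFU/cell); reporter luminescence read 72 h later, data normalized against buffer-only and known inhibitor Salinomycin.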
Pf growth 96h = Primary qHTS for delayed death inhibitors of the malarial parasite plastid, 96 hour incubation; P. falciparum luciferase reporter growth, 96 h; Potency, µM (doses to about 28.7 µM), for inactives: at the top dose activity change, negative = inhibition, usual class: inhibitors; hit rate 6.9% among 320,000; also: potency is read from the fitted curve at half-maximal effect
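Infected RBCs, 2% Hct / 0.05% parasitemia final; luciferase-reporter P. falciparum; cpd 96 h, 37 C, 5% CO2; luciferase detection reagent; luminescence.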
HCV inh = qHTS Assay for Inhibitors of Hepatitis C Virus (HCV). hit rate 3.4% among 340,000. AID 651820, 2012. Potency, µM (doses to about 41.8 µM), for the others: at the highest dose activity change, negative = inhibition, usual class: inhibitors. Huh7.5.1 HCVcc-Cre infection, luciferase reporter, 44 h; also: potency is read from the fitted curve at half-maximal effect
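Cells (1,000/well) were plated 4 h before compound, then infected with HCVcc-Cre virus (~0.5 moi). After 44 h further culture, infection was read as luciferase luminescence following a 15 min substrate incubation at room temperature.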
* marks the source's active call; other numbers are inactive results; u = inconclusive; x = no result shown; [ ] = remark or other dose. Unless noted, calls follow the shape of the dose curve; as a rule, active = well fitted inhibition curve with a large enough effect; inconclusive = small, poorly fitted or top-dose-only effect, or another doubt; inactive = no such curve, though single readings can be large or run the other way. % is scaled to controls: 0 for no effect and ±100 for the full control effect.

SMILES	Pf growth 48h	HCMV inh	Pf growth 96h	HCV inh
CCC(=O)C1=C(c2ccc(OC)c(OC)c2)N(C(=O)CC)n2c(CC)nnc2S1	x	-63.2*	x	x
CCCc1cc(C(=O)N2CCN(C(c3ccccc3)c3ccccc3)CC2)no1	11.7µM*	-3.9	u	u
COC(=O)c1cccc(C23CC4(C2)[C@H](CN(Cc2cccnc2)[C@@H]4c2ccccc2)C3c2ccc(Cl)nc2)c1 (some centres undefined)	13.1µM*	-14.5	11.7µM*	u
C/C(=N\NC(=O)c1cc(C)nc2ccccc12)c1ccncc1	5.1%	6.0	-12.0%	14.0%
COc1ccc([N+](=O)[O-])cc1CN1CCN(c2ncc(Cc3ccccc3)cn2)CC1	x	-24.4	x	x
COc1ccccc1N1CCN(C(=O)c2ccc(C(C)(C)C)cc2)CC1	u	-36.4	x	-24.5%
COc1cc(/C=C2\C(=O)N(c3ccccc3)N=C2C)ccc1Oc1ccc([N+](=O)[O-])cc1[N+](=O)[O-]	-17.1%	0.2	10.4µM*	34.2%
O=C(Nc1ccccc1)C1=C(c2ccccc2)S(=O)(=O)CCS1(=O)=O	11.7µM*	-92.7*	u	u
COCCCNC(=O)c1ccc(Cn2c(=O)c3ccccc3n(CC(=O)Nc3c(C)cccc3C)c2=O)cc1	x	-3.8	x	x
COc1ccc(CCNC(=O)c2cc(=O)c3cc(C)ccc3o2)cc1OC	-26.7%	u	7.8%	22.4µM*
S=C(NC1CCCC1)N1CCN(C/C=C/c2ccccc2)CC1	1.4%	-64.3*	-84.9%	10µM*
COc1cc(/C=C2\CCc3ccccc3C2=O)cc(OC)c1OC	-26.7%	-74.3*	35.1%	u
Fc1cccc(NC(=S)NNc2c3ccccc3nc3ccccc23)c1	2.08µM*	16.2	0.5%	4.47µM*
Cc1cc(C)nc(NS(=O)(=O)c2ccc(NC(=O)c3ccccc3O)cc2)n1	x	6.0	x	x
COc1ccc(Cl)cc1NC(=O)C(C)N1Cc2ccccc2C1=O (centres undefined)	x	-4.4	x	x
Cc1nc2ccccc2c2oc(C(=O)NCCN3CCCCC3C)cc12 (centres undefined)	u	5.1	u	u
Fc1ccc(NC(=S)NCc2cccnc2)cc1	-8.0%	-6.6	10.3%	11.0%
Cc1c(NC(=O)c2ccc(Cl)c([N+](=O)[O-])c2)cccc1-n1cnnn1	x	10.7	x	11.2µM*
CCCn1nc([N+](=O)[O-])c(C(C#N)c2nc3ccccc3o2)c(Cl)c1=O (centres undefined)	-19.0%	-14.9	-22.6%	-7.3%
COc1ccc(N2CCN(C(=O)c3cc4c(=O)n(Cc5cccs5)ccc4nc3C)CC2)cc1	x	5.6	x	x
CN(C(=O)c1cc2c(s1)-c1ccccc1S(=O)(=O)C2)c1ccccc1	9.28µM*	-0.1	u	-5.6%
COC1=CC(=O)OC(c2cccc(C(F)(F)F)c2)C1 (centres undefined)	x	8.1	x	x
Cn1c(COc2ccccc2)nnc1SCCN1CCOCC1	19.0%	24.0	-25.1%	15.2%
Cc1ccc(O)c(NC2=C(Cl)C(=O)N(Cc3ccccc3)C2=O)c1	11.7µM*	-2.2	u	-19.4%
CC(C(=O)O)c1ccc2c(c1)CC(=O)c1ccccc1S2 (centres undefined)	x	2.6	x	x
SMILES	Pf growth 48h	HCMV inh	Pf growth 96h	HCV inh
CC(=O)c1sc(NC(=O)CCS(=O)(=O)c2ccc(Cl)cc2)nc1C	-10.5%	0.7	-0.1%	1.12µM*
CCOC(=O)C1CCCN(C(=O)CN2CCN(Cc3ccc(Cl)cc3)C2=O)C1 (centres undefined)	-5.5%	0.7	1.65µM*	-2.2%
COc1ccc(C(=O)N2CCCCCCC2)cc1OC1CCN(C(C)C)CC1	12.2%	8.5	3.7µM*	3.2%
O=C(O)c1ccc(N/N=C/c2c[nH]c3ccccc23)cc1	108.0%	-65.0*	u	12.7%
Cc1ccc(Cl)cc1N1CCN(C(=O)c2cc3c(-c4ccccc4F)nn(C)c3s2)CC1	x	14.4	x	x
CCCS(=O)(=O)Nc1ccc(N2CCCCC2)c(S(=O)(=O)Nc2ccccc2OC)c1	10.4µM*	-23.9	13.1µM*	u
O=C1CCCC2=C1C(c1ccncc1)c1c(nc(SCc3ccccc3Cl)[nH]c1=O)N2 (centres undefined)	2.0%	6.8	x	-4.8%
COC(=O)c1cccc(N2C(=O)C[C@](Sc3ccc(C)cc3)(C(=O)OC)[C@H]2c2ccccc2)c1	x	16.4	x	x
O=C(c1ccccc1Cl)N1N=C(c2ccc(Br)cc2)CC1c1nc2ccccc2[nH]1 (centres undefined)	3.5%	-10.1	52.4%	11.2µM*
O=C(c1ccc2c(c1)OCO2)c1cn(Cc2ccc(F)cc2)c2ccccc2c1=O	x	-9.6	x	x
CC(=O)N1c2nc(C(C)C)nn2C2(CCCCC2)[C@@H]2CCCC[C@@H]21	x	-11.3	x	x
COc1ccc2nc(SCC(O)c3cccc(Br)c3)[nH]c2c1 (centres undefined)	x	-38.7	x	x
COc1ccc(-c2cc3c(=O)n(CC(=O)Nc4cc(F)ccc4F)ccn3n2)cc1OC	x	3.2	x	x
CC12CCC(C(=O)N3CCN(C(c4ccccc4)c4ccccc4)CC3)(OC1=O)C2(C)C (centres undefined)	x	-30.1	1.65µM*	u
O=C(N/N=C/c1ccccc1)c1[nH]c2ccc(Br)cc2c1-c1ccccc1	13.6%	-99.0*	38.3%	u
CCOC(=O)C(C)/C(C)=N/NC(N)=S (centres undefined)	1.31µM*	u	4.65µM*	2.9%
O=C(c1ccco1)N1CCN(c2ncnc3c2[nH]c2ccc(Br)cc23)CC1	9.28µM*	u	u	11.2µM*
O=C(Nc1ccc(F)cc1)N1CCOCC1	19.7%	22.1	u	11.0%
CCc1cccc(NC(=O)CCCn2nc(CC)n3c(cc4occc43)c2=O)c1	u	-24.4	11.7µM*	u
COc1ccc(C(CCNCc2ccccc2)c2ccc(F)cc2)cc1 (centres undefined)	0.0%	-29.4	0.0%	6.31µM*
CC(C)(C)c1ccc(NC(=O)Nc2ccc(F)cc2)cc1	u	51.8	-30.0%	10µM*
COc1ccc(N2CCN(C(=O)c3cc4c(=O)oc5ccc(C)cc5c4s3)CC2)cc1	x	7.6	x	x
Cc1ccc(OCC(=O)Nc2ccc3nn(-c4ccc(Cl)cc4)nc3c2)cc1	x	31.5	x	x
CCCCOC(=O)c1cc(=O)[nH]c2ccccc12	5.6%	x	11.7µM*	5.7%
Cc1cc(=O)[nH]c(SCC(=O)N2CCN(c3ccccc3)CC2)n1	x	3.4	x	x
SMILES	Pf growth 48h	HCMV inh	Pf growth 96h	HCV inh
O=C(Nc1ccccc1)c1ccc2c(O)c(S(=O)(=O)c3ccc(Cl)cc3)c(=O)[nH]c2c1	x	9.5	x	x
N#C/C(=C/c1ccc(N2CCOCC2)o1)c1nc2ccccc2[nH]1	100.8%	107.3	8.4%	-31.4%
CCOc1ccc(-c2cc3nc(C4CCN(C(=O)OC(C)(C)C)CC4)c(C(=O)Nc4c(C)cccc4C)cn3n2)cc1	x	-18.2	x	x
CCCc1cn(CC(C)n2c(=O)c3ccccc3n2Cc2cc(C(C)C)no2)nn1 (centres undefined)	x	16.8	x	x
COC(=O)C1C(c2ccccc2)C(C(=O)OCc2ccco2)C1c1ccccc1 (centres undefined)	10.4µM*	10.3	-4.3%	u
CCC(C)(C)n1nnnc1C(C(C)C)N(Cc1cccnc1)Cc1ccco1 (centres undefined)	u	u	4.5%	-21.4%

High-throughput results (PubChem BioAssay)
